From PubChem BioAssay
Only some compounds are listed: those with a hit (about 2.4% of all), similar ones and a draw of the others.
D2 PAM-1: D2 dopamine receptor (human) potentiation; HEK293 T-REx D2, calcium flux, EC20 dopamine potentiation; potentiation, % at 10 µM; 340,000 tested, 0.34% active; AID 485347;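 active = potentiation over 3 SD above the plate norm, cut at about 30% in these data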; note: 0% is about no effect
Target sequence (P14416 whole entry, looked up): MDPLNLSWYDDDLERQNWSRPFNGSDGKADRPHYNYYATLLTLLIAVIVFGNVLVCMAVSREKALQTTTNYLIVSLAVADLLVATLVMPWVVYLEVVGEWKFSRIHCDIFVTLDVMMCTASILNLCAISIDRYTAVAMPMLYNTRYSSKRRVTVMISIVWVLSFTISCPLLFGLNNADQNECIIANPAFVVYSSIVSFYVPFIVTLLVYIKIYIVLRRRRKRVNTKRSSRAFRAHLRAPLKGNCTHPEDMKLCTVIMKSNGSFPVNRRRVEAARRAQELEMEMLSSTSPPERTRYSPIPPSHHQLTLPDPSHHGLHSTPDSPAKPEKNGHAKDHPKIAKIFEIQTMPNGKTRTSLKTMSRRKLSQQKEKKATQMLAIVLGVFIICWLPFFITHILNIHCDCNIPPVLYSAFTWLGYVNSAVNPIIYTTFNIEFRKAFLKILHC
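Tetracycline-induced Hek293 Trex D2 cells, force-coupled to calcium, loaded with no-wash calcium dye. Compound added with 180 s kinetic read for agonism, then EC20 dopamine and a further 180 s read for potentiation.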
D2 PAM-2: potentiates the human D2 dopamine receptor allosterically. P14416. 360,000 tested, 0.23% active. DiscoveRx D2 beta-arrestin cells, luminescence, 90 min; 100% = 57 uM dopamine signal. AID 624464. potentiation, % (no concentration beside the values); in the data active = potentiation above about 50%; inconclusive = mostly about 30% to 49%
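D2 cells co-treated with compound plus 50 nM dopamine (EC20) for 90 min at 37 deg C to detect potentiation. Beta-arrestin recruitment was read as enzyme-fragment luminescence after 1 h at ambient temperature. Full response was set by 57 uM dopamine.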
D2 ag-1: activates the human D2 dopamine receptor; P14416; activation, % at 2 µM; HEK293 T-REx D2 cells, calcium flux agonist mode; 340,000 tested, 0.53% active;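 active = activation over 3 SD above normal in the single-dose calcium agonist read, cut at about 30% in these data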; note: 0% is about no effect
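Agonism scored from kinetic calcium signal (1 read/sec, 180 s) following compound pin transfer, after a 10 s baseline. Cells: HEK293 Trex line expressing inducible D2 receptor coupled to calcium, dye-loaded after overnight culture at 30 C.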
D2 ag-2: human D2 receptor agonism in beta-arrestin assay; P14416; activation, % (test concentration not listed); DiscoveRx PathHunter D2 beta-arrestin, luminescence, 90 min; 100% = 57 uM dopamine signal; 360,000 tested, 0.084% active; in the data active = activation above about 40%; inconclusive = between about 15% and that limit
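Agonist mode: compounds alone added to overnight-plated D2 PathHunter cells for 90 min at 37 C, with 57 uM final dopamine (EC100) defining full response. Beta-arrestin recruitment detected by chemiluminescent reagent, read after 1 h at ambient temperature.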
D2 antagonist: D2 dopamine receptor (human) antagonism | 340,000 tested, 2% active | inhibition, % at 10 µM | P14416 | HEK293 TREx D2 cells, calcium flux, dopamine EC80; in the data active = inhibition above about 30%; inactive = below that, where a call was filed; note: 0% is about no effect
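Calcium flux kinetic readout in an inducible HEK293 TREx D2 line plated overnight at 30 C. After 180 s compound exposure, an EC80 dopamine challenge follows with another 180 s kinetic read to detect antagonism.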
D3 arrestin ag: activates human D3 dopamine receptor beta-arrestin recruitment; Potency, µM (series often up to 76.9 µM), without a hit: top-dose activation, usual class: activators; AID 720506; shares compounds with D2 ag-1; 2,300 tested, 4% active; DiscoveRx D3 beta-arrestin cells, luminescence, 90 min;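 note: potency is the fitted concentration of half-maximal effect; 100% = dopamine control response; nearly all actives have a fitted effect of over 70% in size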
D2 ag-3: D2 receptor agonism, beta-arrestin counterscreen | shares compounds with D2 ag-1 | AID 720507 | DiscoveRx PathHunter D2 beta-arrestin, luminescence, 90 min; response scale: percent relative to full dopamine signal | 2,300 tested, 5.9% active | Potency, µM (highest dose often 76.9 µM), for inactives: at the top dose activation, most hits filed as activators; note: potency is the fitted concentration of half-maximal effect; % of control where 0% means no effect; nearly all actives have a fitted effect of over 70% in size
An asterisk follows results filed as active; u = inconclusive; x = no result given. Unless noted, calls come from the whole dose curve; as a rule, active = well fitted activation curve with a large enough effect; inconclusive = small, poorly fitted or top-dose-only effect; inactive = flat fitted curve, though single readings scatter.

SMILES	D2 PAM-1	D2 PAM-2	D2 ag-1	D2 ag-2	D2 antagonist	D3 arrestin ag	D2 ag-3
Cc1cc(C)c(NC(=O)CN2CCN(c3ccccn3)CC2)c(C)c1	-3.6	-4.1	20.7	8.2	21.4	4.2%	9.0%
CCCCN(C)S(=O)(=O)c1cc(-c2cc(C)no2)ccc1C	8.9	x	-0.1	x	x	x	x
CC(C)c1nnc(NC(=O)c2cc3cc(Br)ccc3oc2=O)s1	-5.8	-3.5	2.3	5.9	-3.3	-0.8%	-0.4%
COc1ccc(C)cc1NC(=S)N1CCN(c2ccccn2)CC1	-22.6	-0.2	56.6*	-1.3	-3.4	-3.5%	-0.5%
O=C(c1cccs1)N1CCN(Cc2cccc([N+](=O)[O-])c2)CC1	-16.4	-7.1	71.4*	-1.2	38.1*	24.0%	u
COc1ccc(CCNC(=O)Cn2nc(-c3ccc(Cl)cc3)ccc2=O)cc1OC	6.1	x	0.5	x	x	x	x
CCCN(CCC)CCNC(=O)CN1C(=O)COc2ccc(S(=O)(=O)N3CCOCC3)cc21	-16.2	-9.9	37.5*	2.8	14.6	-7.5%	8.3%
O=[N+]([O-])c1ccc(Sc2ccncn2)c([N+](=O)[O-])c1	x	-15.8	x	u	x	x	x
CC(=O)c1ccc(NC(=O)Nc2sc3nc4n(c(=O)c3c2C)CCC(C)CC4)cc1 (stereo not given)	-4.1	x	-0.4	x	x	x	x
CC(=O)NC(c1cc(Cl)c2cccnc2c1O)C1CC1 (stereo not given)	3.2	x	-0.6	x	-17.0	-30.7%	-6.3%
COc1ccc(/C(C)=N/NC(=O)c2nnn(-c3nonc3N)c2-c2cccs2)cc1	15.0	-8.6	2.9	-4.5	-8.4	0.3%	-3.5%
Cc1cc(C)n2nc(CCc3nc4nc(C)cc(C)n4n3)nc2n1	2.2	x	-0.6	x	6.5	x	x
CCCN1CCN(CCCNC(=O)c2ccc3c(=O)n(CCc4ccccc4)c(=O)[nH]c3c2)CC1	-23.1	5.9	68.0*	9.4	30.5*	-3.2%	16.7%
O=C(O)CN1C(=O)NC2(CCOc3ccccc32)C1=O (stereo not given)	-3.0	-9.7	1.3	-2.0	-1.4	x	x
CCN(CC)CC(O)Cn1c(-c2ccccc2Cl)nc2ccccc21 (stereo not given)	0.8	-19.4	44.7*	-2.3	-9.5	3.4%	-2.5%
CCOc1ccc(S(=O)(=O)NCCC2=CCCCC2)c2ccccc12	-19.0	-10.0	2.0	1.3	16.8	-3.4%	3.6%
CN(C)S(=O)(=O)c1cccc(NC(=O)CSc2ncnc3ccccc23)c1	x	5.0	x	12.9	x	u	u
CCOc1ccc(-c2nc(CSCC(=O)NC3CCN(Cc4ccccc4)CC3)c(C)o2)cc1	x	-27.5	x	-1.8	x	x	x
CCOc1ccc(CC(=NCCc2ccccc2)C2=C(O)CC(C)(C)CC2=O)cc1OCC	-18.3	-3.1	47.2*	0.4	0.4	-2.3%	6.5%
CCN(CC)C(=O)COC(=O)C1CCN(S(=O)(=O)c2ccc3c(c2)OCCO3)CC1	11.5	-0.2	-0.2	5.8	17.8	2.4%	-3.4%
COC(=O)C1C2CC3c4[nH]c5cc(OC)ccc5c4CCN3CC2CC(O)C1OC (stereo not given)	x	-18.0	x	5.2	x	x	x
CCN1CCC(N(Cc2ccc3c(c2)OCO3)C(=O)Nc2cc(Cl)ccc2C(=O)OC)CC1	-18.7	x	17.2	x	x	x	x
CCN(C(=O)Cn1nc(Cc2ccncc2)c2ccccc2c1=O)c1cccc(Cl)c1	-5.0	x	-0.1	x	x	x	x
COC(=O)c1ccc(NC(=O)CC2C(=O)N(c3ccc(C)cc3)C(=O)N2Cc2ccc(OC)cc2)cc1 (stereo not given)	-4.8	x	-0.1	x	x	x	x
NCC(O)(c1ccc(Cl)cc1)c1ccc(Cl)cc1	-5.4	-7.4	25.9	1.5	20.1	5.6%	2.2%
SMILES	D2 PAM-1	D2 PAM-2	D2 ag-1	D2 ag-2	D2 antagonist	D3 arrestin ag	D2 ag-3
OC(CNCCc1ccc(C(F)(F)F)cc1)COc1cccc2ccccc12 (stereo not given)	7.8	-17.6	6.6	-10.1	20.6	25.9%	4.4%
Cc1ccc(NC(=O)CNC(=O)c2ccc3c(c2)OCO3)nc1	-2.3	-8.6	0.8	2.0	4.9	-14.0%	-4.3%
CC(NC(=O)CCC(=O)N1CCCCCC1)c1ccccc1 (stereo not given)	-23.4	2.7	44.4*	-0.1	10.1	-1.3%	-1.6%
COc1ccc(-n2c(=O)c3c4c(sc3n(C)c2=O)CN(C(C)=O)CC4)cc1	x	x	-0.3	x	x	x	x
CC1(C)O[C@@H]2[C@H](O1)[C@@H](CO)O[C@H]2n1cnc2c(=O)[nH]cnc21	-2.0	0.1	-0.8	-2.2	-8.6	-2.7%	-1.8%
COc1ccc(CCNC(=O)CNCC(c2ccccc2)N(C)C)cc1OC (stereo not given)	-14.1	-6.5	32.6*	7.0	-1.9	7.7%	11.2%
Cc1ccc(NC(=S)NC2CC3CCC(C2)N3Cc2ccco2)c(C)c1 (stereo not given)	-15.0	-24.5	-0.5	-2.1	4.2	x	x
COc1cccc(-c2c(C(=O)N/N=C(\C)c3cccs3)nnn2-c2nonc2N)c1	-2.4	-6.2	37.2*	-1.6	3.2	-7.5%	-3.9%
CC(CCN1CCN(c2ccccc2)CC1)c1ccccc1 (stereo not given)	-26.5	-24.5	30.7*	6.0	72.6*	-3.6%	12.9%
COc1ccccc1NC(=O)CN1CCN(C(=O)c2ccco2)CC1	x	-20.9	x	6.8	x	u	12.9%
COc1ccc(NC(=S)N2CCN(c3ccccn3)CC2)cc1OC	-12.6	-0.3	49.4*	2.5	2.3	-5.3%	-2.6%
CCCCn1ccc(O)c(Cc2ccc(F)cc2)c1=O	0.0	-38.8	-0.6	-3.3	0.4	x	x
COc1ccc(-c2[nH]ncc2CN2CCCN(C(=O)c3ccco3)CC2)cc1F	-18.4	-5.3	x	3.5	x	-2.1%	4.7%
CCOC(=O)C1CCCN(S(=O)(=O)c2ccc(C)cc2)C1 (stereo not given)	3.1	0.1	0.5	-1.0	-14.0	x	x
CCCN1CCC(=O)N(CCSc2ccccc2)CC1	1.5	-51.7	0.3	1.8	-39.1	x	x
O=C(NCCS(=O)(=O)N1CCN(c2ccccc2)CC1)C1CC(=O)N(c2ccccc2)C1 (stereo not given)	13.0	-3.5	-0.1	-0.4	-2.1	-4.5%	-1.1%
Cc1ccc(C2=NN(CC(=O)NCCCN(CC(C)C)CC(C)C)C(=O)CC2)cc1	-13.1	x	0.5	x	x	x	x
c1ccc(-c2ccccc2OCCOCCN2CCNCC2)cc1	-24.7	-14.1	1.4	-2.4	-30.1	x	x
